According to PubChem BioAssay (NCI):
Where “and” joins values, the source holds several entries; their conditions need not be identical. Identical values can stand only once. The panel holds about 83,000 compounds, 20% with a hit somewhere; the sample as a whole holds those more often.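 Results are percent growth after 48 hours of single-concentration exposure. 100 means growth as in untreated cells, lower positive values show inhibition; negative values down to -100 show cell death.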 Unmarked numbers belong to inactive results. Calls of active or inactive are those of the source.

Each compound was assayed on MDA-MB-468 breast (assay: NCI-60 one-dose screen, 48 h (100 = growth as untreated, 0 = no growth, -100 = all killed)). Conditions: 1 µM.
Procedure: Growth inhibition of the MDA-MB-468 human Breast tumor cell line is measured as a screen for anti-cancer activity. Cells are grown in 96 well plates and exposed to the test compound for 48 hours. Compounds are tested at a single concentration, which is 10^-5 M for most compounds. The reported endpoint is percent growth (GI% or GIPRCNT), where numbers from 0 - 100% represent growth inhibition, and numbers from -100% - 0 represent cell death. For example, a value of 40 represents 60% growth inhibition. A value of 0 means no net growth occurred over the course of the experiment. A value of -40 indicates 40% of cells at the beginning of the experiment died by the end of the experiment. A value of -100 means all cells are dead at the end of the experiment.
NCI-60 Human Tumor Cell Lines Screen was performed using the standard one-dose NCI protocol, which is described in more detail at https://dtp.cancer.gov/discovery_development/nci-60/default.htm.
Compounds with GIPRCNT values below 10 were considered active. Activity score was based on GIPRCNT using the following formula: […]
Score is 0 for GIPRCNT values of 100 or above, 50 for GIPRCNT values of 0, and 100 for GIPRCNT values of -100.

SMILES	growth
CC/C(=C(\c1ccc(O)cc1)c1ccc(OCCN(C)C(=O)CCOCCNC(=O)c2ccc3c(c2)CN([C@@H]2CCC(=O)NC2=O)C3=O)cc1)c1ccccc1	25.6%
CC/C(=C(/c1ccc(O)cc1)c1ccc(OCCN(C)C(=O)CCOCCNC(=O)Cc2ccc3c(c2)CN([C@@H]2CCC(=O)NC2=O)C3=O)cc1)c1ccccc1	-2.35% (active)

Same assay, conditions: 10 µM

SMILES	growth
CC/C(=C(\c1ccc(O)cc1)c1ccc(OCCN(C)C(=O)CCOCCNC(=O)c2ccc3c(c2)CN([C@@H]2CCC(=O)NC2=O)C3=O)cc1)c1ccccc1	5.97% (active)
CC/C(=C(/c1ccc(O)cc1)c1ccc(OCCN(C)C(=O)CCOCCNC(=O)Cc2ccc3c(c2)CN([C@@H]2CCC(=O)NC2=O)C3=O)cc1)c1ccccc1	-18.2% (active)

Same assay, conditions: 10 µM unless noted

SMILES	growth
O=C1/C(=C/C=C/c2ccco2)SC(=S)N1CC(=S)C1C=CS(=O)(=O)C1 (stereo not given)	-16.5% (active)
O=Cc1cncc(-c2ccc3ncnc(N4CCc5cc(F)c(Cl)cc54)c3c2)c1	-52.4% (active)
COc1ccc2ccccc2c1/C=C1\SC(=Nc2ccc(O)cc2)NC1=O	-34.7% (active)
CC1=C(C(=O)Nc2ccccc2)C(c2ccc3ccccc3c2)n2c(nc3ccccc32)N1 (stereo not given)	17.9%
O=C(Nc1ccc(F)cc1)Nc1nc2ccc([N+](=O)[O-])cc2s1	-23.4% (active)
COc1ccc(-c2cc(C(=O)OCc3ccc(Br)cc3)nn2-c2ccc(S(C)(=O)=O)cc2)cc1OC	64%
Cc1ccc(/C=C/C(=O)c2ccc(S(=O)(=O)NCCNc3nc(N(C)C)nc(N4CCOCC4)n3)cc2)cc1	67.3%
COc1ccc(NC(=O)Nc2nc3ccc([N+](=O)[O-])cc3s2)cc1	-7.85% (active)
COc1cc(C=O)ccc1Oc1nc(Nc2ccc(F)cc2)nc(N(C)C)n1	36.4% and 53.5%
COc1c2c(c(Br)c3c1C(CCc1ccccc1)N(C)CC3)OCO2 (stereo not given)	41.8%
COc1ccc(N=Nc2c(N)nn3c(N)c(C#N)c(-c4ccccc4)nc23)cc1	31.7%
CC(C)(C)C(=O)C1CC(C#N)=C2C=Cc3c(ccc4ccccc34)N21 (stereo not given)	96.2%
COc1ccc2c(c1)C(Sc1ccc(Cl)cc1)c1c(nc(N)c(C#N)c1N)O2 (stereo not given)	77.9%
COc1ccc(N=Nc2c(N)nn3c(-c4cc5cc(Br)ccc5oc4=O)ccnc23)cc1	-22.7% (active)
Clc1ccc(Nc2nnc(-c3c[nH]c4ccccc34)o2)cc1	-20.5% (active)
N#Cc1cc(-c2ccnc(Nc3ccc(N4CCN(C5COC5)CC4)cc3)n2)ccc1N1CCCC1	38.8%
CCOc1ccccc1NC(=O)N/C(N)=N/c1nc2ccccc2s1	-11.4% (active)
O=C(CSc1nc2sc3c(c2c(=O)n1-c1ccc(Cl)cc1)CCCC3)NNC(=O)c1ccc(F)cc1	95%

SMILES	growth
C=CC(=O)N1CCN(c2ccc3nc4c(nc3c2C(F)(F)F)C(=O)c2ncccc2C4=O)CC1	-69.3% (active)
CC1CCc2c(sc3nc(SCC(=O)c4cccc([N+](=O)[O-])c4)n(-c4ccccc4)c(=O)c23)C1 (stereo not given)	83%
O=C(N/N=C/c1ccoc1)c1[nH]c2ccc(Br)cc2c1-c1ccccc1	-88.5% (active)
Oc1ccc(Cl)c(Nc2nc(SCCN3CCOCC3)nc3c2cnn3CC(Cl)c2ccc(Br)cc2)c1 (stereo not given)	-26.7% (active)
COc1cc(/C=C/C(=O)c2cnn(-c3cc(=O)[nH]c4ccccc34)c2C)cc(OC)c1OC	-35.3% (active)
CCOC(=O)c1ccc(NC(=S)NC(=O)c2cccc(NC(=O)c3ccc(C)cc3)c2)cc1	94.1%
CC1=C(C(=O)OCc2ccccc2)C(c2ccc(N(C)C)cc2)n2c(nc3ccccc32)N1 (stereo not given)	69.8%
Nc1nnc(-c2cncc(Br)c2)c(-c2c[nH]c3ccc(Br)cc23)n1	-4.92% (active)
COc1ccc(CCC2NCCc3c(Br)c4c(c(OC)c32)OCO4)cc1 (stereo not given)	-18.1% (active)
O=C(CSc1nnc(-c2ccc(-c3nc4ccc(Cl)cc4[nH]3)cc2)o1)Nc1ccc(Cl)cc1	72.4%
COc1ccc(/C=C/c2nc3ccccc3c(=O)n2CC(=O)Nc2ccccc2)cc1	55.7%
COc1c(B(O)O)cc(F)cc1-c1nc2c(F)cc3[nH]ncc3c2c2c1CCCC2	-11% (active)
COc1ccc2[nH]c(=O)c(CSc3ccccc3Nc3nccc(-c4ccc(C(F)(F)F)cc4)n3)cc2c1	13.6%
COC(=O)c1c(C(=O)OC)c2c3ccccc3c3ccccc3n2c1C(=O)C(C)(C)C	54.1%
CCCn1c(NC(=O)c2cccc(C(N)=O)c2)nc2ccc(CN3CCCCC3)cc21	109%
O=C(N/N=C/c1c[nH]c2ccccc12)Nc1ccccc1Cl	-21.3% (active)
COc1ccc2[nH]c(O)c(N=NC(=O)c3ccc4nc(-c5ccc(Cl)cc5)[nH]c4c3)c2c1	-48.3% (active)
c1n[nH]cc1-c1nc2ccc3cn[nH]c3c2c2c1CCCC2	78.5%
